# Test results: PubChem BioAssay (NCATS)
# Results filed as inconclusive are left out. Unmarked numbers belong to inactive results. Calls of active or inactive are those of the source. Calls come from the whole dose curve; as a rule, active = well fitted cell-killing curve with a large enough effect; inconclusive = small, poorly fitted or top-dose-only effect, or effect the other way; inactive = no such curve, though single readings can be large or run the other way.
# Test: Quantitative High-Throughput drug screen in 47 multiple myeloma cell lines against the NCATS MIPE library collection: KMS28PE_JCRB cell viability assay (AID 1918983); note: nearly all actives have a fitted effect of over 35% in size
# Conditions: KMS28PE multiple myeloma viability, CellTiter-Glo ATP, 48 h; series mostly up to 45.8 µM; viability, % of DMSO control: at the top concentration
# Excerpt: PI: Beverly A. Mock Ph.D.
# Laboratory of Cancer Biology and Genetics,
# Center for Cancer Research, National Cancer Institute,
# National Institute of Health, Bethesda, Maryland
# Drug resistance and disease progression are common in multiple myeloma (MM) patients, underscoring the need for new therapeutic combinations. […] We hypothesized that effective combinations would reduce MYC expression and enhance p16 activity. […] These preclinical data identify potentially useful drug combinations for evaluation in drug-resistant MM and reveal potential mechanisms of combined drug sensitivity.
# Described herein is the primary MIPE qHTS used to cherrypick compounds. Validated compounds were then further tested for potential synergistic activiy.
# [1] Peat TJ, Gaikwad SM, Dubois W, Gyabaah-Kessie N, Zhang S, Gorjifard S, Phyo Z, Andres M, Hughitt VK, Simpson RM, Miller MA, Girvin AT, Taylor A, Williams D, D'Antonio N, Zhang Y, Rajagopalan A, Flietner E, Wilson K, Zhang X, Shinn P, Klumpp-Thomas C, McKnight C, Itkin Z, Chen L, Kazandijian D, Zhang J, Michalowski AM, Simmons JK, Keats J, Thomas CJ, Mock BA. Drug combinations identified by high-throughput screening promote cell cycle transition and upregulate Smad pathways in myeloma. Cancer Lett. 2023 Aug 1;568:216284. doi: 10.1016/j.canlet.2023.216284. Epub 2023 Jun 24. PMID: 37356470; PMCID: PMC10408729.
# SEQUENCE No. (e.g., 1, 2, 3, etc.); […] (e.g., Cells, Incubation, Reagent, etc.); VALUE and DESCRIPTION.
# 1; Cells; 5 uL; white, solid bottom 1536-well Greiner assay plate.
# 2; Compounds; 23 nL; Kalypsis pin tool (Wako USA) equipped with a 1536-well pin head to transfer to the assay plates.
# 3; Incubation; 48 hours; 37C incubation.
# 4; Reagent;5uL; CellTiter Glo (Promega).
# 5; Detector; 425V; Luminescence; Viewlux PerkinElmer.
# NOTES (numbers refer to Sequence numbers above)
# 1. The cell-based screening methods employed in this study were like those previously published. Briefly, the corresponding myeloma cell lines were screened in 1,536-well plates with 500 cells, 5-uL per well for inhibition of cell viability (assessed by measuring ATP levels with CellTiterGlo).
# 2. NCATS MIPE 4.0 library of approved and investigational drugs were added using the Kalypsis pin tool. Wells treated with DMSO only for 100% viability and media only for 0% viability were used as controls.
# 3. The assay plates were covered and incubated for 48 hours in a 37C, 5% CO2 incubator with controlled humidity.
# 4. After 48 hours, CellTilter-GloTM luminescent substrate mix (Promega) reagent was added to the assay plate and plates we incubated for 5 min at room temperature.
# 5. Signal was measured as median relative luminescence units on a ViewLux (PerkinElmer) multiplate reader.
# [1] Heske CM, Davis MI, Baumgart JT, Wilson K, Gormally MV, Chen L, Zhang X, Ceribelli M, Duveau DY, Guha R, Ferrer M, Arnaldez FI, Ji J, Tran HL, Zhang Y, Mendoza A, Helman LJ, Thomas CJ. Matrix Screen Identifies Synergistic Combination of PARP Inhibitors and Nicotinamide Phosphoribosyltransferase (NAMPT) Inhibitors in Ewing Sarcoma. Clin Cancer Res. 2017 Dec 1;23(23):7301-7311. doi: 10.1158/1078-0432.CCR-17-1121. Epub 2017 Sep 12. PMID: 28899971; PMCID: PMC6636827.
# Potency is the fitted concentration of half-maximal effect.
Structure (SMILES),"viability, % of DMSO control",Potency
NCCCCCC(=O)O,128%,
CC[N+](CC)(CC)CCOc1cccc(OCC[N+](CC)(CC)CC)c1OCC[N+](CC)(CC)CC,98.3%,
CCOC(=O)c1ncn2c1CN(C)C(=O)c1cc(F)ccc1-2,121%,
CC(C)(Oc1ccc(C2CC2(Cl)Cl)cc1)C(=O)O (stereo not given),146% [at 92.2 µM],
O=C1N(c2ccccc2)c2ccccc2C1(Cc1ccncc1)Cc1ccncc1,152%,
Cc1ccccc1N1C(=O)c2cc(S(N)(=O)=O)c(Cl)cc2NC1C (stereo not given),120%,
CS(=O)(=O)Nc1ccc([N+](=O)[O-])cc1Oc1ccccc1,,0.187 µM (active)
O=C(c1ccc(F)cc1)C1CCN(CCn2c(=O)[nH]c3ccccc3c2=O)CC1,107%,
O=C(CCCN1CCC(O)(c2ccc(Cl)cc2)CC1)c1ccc(F)cc1,,16.6 µM (active)
C[C@@H]1CC(=O)NN=C1c1ccc(NN=C(C#N)C#N)cc1,,23.5 µM (active)
CC1COc2c(N3CCN(C)CC3)c(F)cc3c(=O)c(C(=O)O)cn1c23 (stereo not given),129%,
CS(=O)(=O)CCNCc1ccc(-c2ccc3ncnc(Nc4ccc(OCc5cccc(F)c5)c(Cl)c4)c3c2)o1,,26.4 µM (active)
NC12CC3CC(CC(C3)C1)C2,109%,
O=C(Nc1ccc([N+](=O)[O-])cc1Cl)c1cc(Cl)ccc1O,,2.09 µM (active)
CC(C)Cc1ccc(C(C)C(=O)O)cc1 (stereo not given),115% [at 23.2 µM],
NS(=O)(=O)c1cc2c(cc1Cl)NCNS2(=O)=O,126%,
Cn1c(=O)c2c(ncn2C)n(C)c1=O,107%,
Cn1cnc2c1c(=O)[nH]c(=O)n2C,,18.7 µM (active)
COc1ccc(C2CNC(=O)C2)cc1OC1CCCC1 (stereo not given),144%,
CC(C)NCC(O)COc1ccc(CCOCC2CC2)cc1 (stereo not given),105%,

Structure (SMILES),"viability, % of DMSO control",Potency
Clc1ccc(C(c2ccccc2Cl)C(Cl)Cl)cc1 (stereo not given),,23.5 µM (active)
CCCNCC(O)COc1ccccc1C(=O)CCc1ccccc1 (stereo not given),92.1%,
CC12CC3CC(C)(C1)CC(N)(C3)C2,140%,
CC1(CN2CCC(n3c(=O)[nH]c4ccccc43)CC2)OCc2ccccc2-n2cccc21 (stereo not given),,14.8 µM (active)
CN(C)CCCN1c2ccccc2CCc2ccc(Cl)cc21,,14.8 µM (active)
COc1ccccc1N1CCN(CC(O)COc2cccc3ccccc23)CC1 (stereo not given),,13.2 µM (active)
Clc1ccc2nsnc2c1NC1=NCCN1,137%,
CCc1cccc2c3c([nH]c12)C(CC)(CC(=O)O)OCC3 (stereo not given),114%,
Cc1cn([C@H]2C=C[C@@H](CO)O2)c(=O)[nH]c1=O,123% [at 92.2 µM],
CN1CCN(C2=Nc3cc(Cl)ccc3Nc3ccccc32)CC1,110%,
O=c1[nH]cc(F)c(=O)[nH]1,104%,
NC(=O)OCC(COC(N)=O)c1ccccc1,127%,
O=C1c2c(O)ccc(O)c2C(=O)c2c(NCCNCCO)ccc(NCCNCCO)c21,,0.935 µM (active)
CN1C2CCC1CC(OC(=O)C(CO)c1ccccc1)C2 (stereo not given),106%,
NCCS(=O)(=O)O,99.9%,
Nc1nc2c(ncn2COC(CO)CO)c(=O)[nH]1,,20.9 µM (active)
NC(=O)NO,,2.35 µM (active)
COc1cc2nc(N3CCN(C(=O)c4ccco4)CC3)nc(N)c2cc1OC,,26.4 µM (active)
NCCc1cnc[nH]1,150%,
CC(C)(C)C(=O)Oc1ccc(S(=O)(=O)Nc2ccccc2C(=O)NCC(=O)O)cc1,140%,
